Reference: PubChem BioAssay (NCI)
About 79,000 compounds went through this panel and 15% of them were active in at least one assay; those are over-represented in the sample as a whole. Rule as the data show it: active = growth inhibition above about 70%; inactive = the rest.

What was measured:
[1] = NCI Yeast Anticancer Drug Screen. Data for the rad50 strain (AID 155);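 also: 0% = growth of vehicle-only cultures of the same strain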; details: S. cerevisiae rad50 strain growth inhibition; at 50.0 µM; active compounds read high
How it was run: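 Inhibition values express reduced yeast growth in compound-treated cultures relative to vehicle-treated controls.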

[2] = NCI Yeast Anticancer Drug Screen. Data for the mec2-1 strain (AID 157); details: S. cerevisiae mec2-1 strain, at 50.0 µM, active compounds read high
How it was run: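 Test agents were screened against the mec2-1 yeast strain, with defined DNA repair or cell cycle alteration. Growth was scored as inhibition against vehicle-only controls.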

[3] = NCI Yeast Anticancer Drug Screen. Data for the sgs1 mgt1 strain (AID 161);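 also: 0% = growth of cultures given vehicle only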; details: S. cerevisiae sgs1 mgt1 strain, at 50.0 µM, active compounds read high
How it was run: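 Test agents were incubated with a DNA-repair-mutant yeast strain. Growth was then read and compared against vehicle-treated controls.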

[4] = NCI Yeast Anticancer Drug Screen. Data for the cln2 rad14 strain (AID 165);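 also: 0% = growth equal to vehicle treated cultures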; details: S. cerevisiae cln2 rad14 strain, at 50.0 µM, active compounds read high
How it was run: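 Growth of compound-exposed yeast (cln2 rad14 genotype) measured and expressed as inhibition relative to vehicle.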

[5] = NCI Yeast Anticancer Drug Screen. Data for the bub3 strain (AID 167); details: S. cerevisiae bub3 mutant strain, at 50.0 µM, active compounds read high
How it was run: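 Steps: expose the mutant yeast strain to compound; grow alongside vehicle-treated cultures; measure growth; express inhibition against the vehicle cultures.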

[6] = NCI Yeast Anticancer Drug Screen. Data for the mlh1 rad18 strain (AID 175); details: S. cerevisiae mlh1 rad18 strain growth inhibition; at 50.0 µM; active compounds read high
How it was run: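 In this whole-cell yeast screen, a strain with altered DNA damage repair is challenged with compound, and its growth is measured against matched vehicle-treated controls.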

Measured: growth inhibition

CC(=O)C1C(=O)C(=O)N(c2ccc(F)cc2)C1=O (stereo unspecified)
inactive: [1] -17.4% | [2] -15.5% | [3] -5.4% | [4] -6.95% | [5] -25.9% | [6] -27.3%

CCCCNC(=O)/N=C/c1c(O)c2ccccc2oc1=O
inactive: [1] 7.9% | [2] -10.1% | [3] -13.4% | [4] -1.5% | [5] -42.5% | [6] -16.6%

CC(C)C(O)C[N+](=O)[O-] (stereo unspecified)
inactive: [1] 66.3% | [2] 6.8% | [3] 20.3% | [4] 6.25% | [5] 13.6% | [6] 16.6%

O=S1(=O)OCCOS(=O)(=O)C1S(=O)(=O)c1cccc2ccccc12
inactive: [1] -19.2% | [2] -5.95% | [3] 12.8% | [4] -8.7% | [5] -2.95% | [6] 27%

CCCCCNC(=O)CCC
inactive: [1] 22.6% | [2] 1.2% | [3] 25.6% | [4] 5.6% | [5] 7.05% | [6] 40.9%

CC1(C)C(N)C(C)(C)C1N (stereo unspecified)
inactive: [1] -0.05% | [2] -14.5% | [3] -0.3% | [4] 11.8% | [5] 17.1% | [6] 2.3%

COc1cccc2c(=O)c3c(oc12)CCC(C)C3 (stereo unspecified)
inactive: [1] -10.6% | [2] 4.35% | [3] 5.85% | [4] -35.7% | [5] -14.8% | [6] -9.4%

C/C(=N\N=P(c1ccccc1)(c1ccccc1)c1ccccc1)C(C)(C)C
inactive: [1] 8.35% | [2] 10.2% | [3] 1.75% | [4] 11.9% | [5] 4.5% | [6] 31.7%

CCC(SC(C)=O)C(=O)O (stereo unspecified)
inactive: [1] 13% | [2] -16.1% | [3] 2.65% | [4] 14.4% | [5] -2.05% | [6] 9.5%

CC(C)=C(CSC#N)S(=O)(=O)c1ccc(C)cc1
inactive: [1] 0.45% | [2] 14.2% | [3] 7.1% | [4] -5.1% | [5] 36.9% | [6] 14.7%

O=C(NNC(=S)Nc1ccc(Cl)cc1)C12CC3CC(CC(C3)C1)C2
inactive: [1] -9.4% | [2] 6.15% | [3] -4.15% | [4] 17.4% | [5] 30.8% | [6] 8.7%

C=Cc1ccc(C)[n+](C[Si](C)(C)O[Si](C)(C)C)c1
inactive: [1] -7.75% | [2] -39% | [3] -8.95% | [4] 19.4% | [5] -22.9% | [6] -20.7%

Cc1ccc2c(c1)[n+]([O-])c1c3ccccc3[nH]c1[n+]2[O-]
inactive: [1] 63.2% | [2] 23% | [3] 22.9% | [4] 25.7% | [5] 15.2% | [6] 26.4%

O=[N+]([O-])c1ccc(N=Nc2c(O)[nH]c3ccc(Br)cc23)c([N+](=O)[O-])c1
inactive: [1] 9.75% | [2] -21.2% | [3] 2.15% | [4] -23.1% | [5] -20.6% | [6] 5.5%

Cc1cc(NC(=O)C(=O)CC(=O)c2cccnc2)no1
inactive: [1] -59% | [2] -1.8% | [3] -8.2% | [4] -52.1% | [5] -6.2% | [6] -4.15%

NC(=O)c1nc(N)nc(N)c1[N+](=O)[O-]
inactive: [1] -10.8% | [2] -15.1% | [3] -16.1% | [4] -18.8% | [5] -21.9% | [6] -18.9%

C/C=C1/CN2CCc3c([nH]c4ccccc34)C2CC1C(Cc1c[n+]2c(c3[nH]c4ccccc4c13)CC1C(C(=O)OC)=COC(C)C1C2)C(=O)OC (stereo unspecified)
inactive: [1] 13.4% | [2] -25.6% | [3] -21.4% | [4] 17.1% | [5] -22.2% | [6] -12.3%

Cn1cnc([N+](=O)[O-])c1/N=C/c1ccccc1
inactive: [1] 0.1% | [2] 2.95% | [3] -3.95% | [4] -41.3% | [5] -28.5% | [6] -6.5%

CCc1n[nH]c(=O)n1/N=C/c1ccc(C)cc1
inactive: [1] -0.2% | [2] -3.3% | [3] -4.85% | [4] -0.3% | [5] 3.8% | [6] -2.25%

COC(=O)c1c(O)c(C#N)c2[nH]c3ccccc3n2c1=O
inactive: [1] -22.6% | [2] -16.6% | [3] -10.6% | [4] 7.85% | [5] -4.4% | [6] -18.4%

CN(C)CCNC(=O)c1nc([N+](=O)[O-])cn1C
inactive: [1] 31.9% | [2] 3.55% | [3] -2.25% | [4] 7.35% | [5] 20.4% | [6] -69.2%

CCC1CN2CCc3cc(OC)c(OC)cc3C2CC12CO2 (stereo unspecified)
inactive: [1] -5.6% | [2] -21.3% | [3] 3.15% | [4] -2.5% | [5] 48.8% | [6] -36.1%

O=C1/C(=C\c2ccccn2)c2ccccc2N1Cc1ccccc1
inactive: [1] 7.6% | [2] 1.25% | [3] 8.75% | [4] 16.9% | [5] 11.2% | [6] 22.3%

CC(C)(c1ccc([N+](=O)[O-])cc1)c1ccc(N)c([N+](=O)[O-])c1
inactive: [1] 0.65% | [2] -9.65% | [3] -10.6% | [4] 0.1% | [5] -9.1% | [6] -13.1%

O=C(O)CCC(=O)NC1c2ccccc2Oc2ccccc21
inactive: [1] -5.9% | [2] -1.75% | [3] 11.6% | [4] -10.2% | [5] 7.85% | [6] 5.95%

COc1ccc(C(C2=C(O)CC(C)OC2=O)C2=C(O)CC(C)OC2=O)cc1 (stereo unspecified)
inactive: [1] -15.1% | [2] -5.4% | [3] -12.6% | [4] -14.2% | [5] -19.1% | [6] -10%

COc1ccccc1NC(=O)C1=C(C)NC(C)=C(C(=O)Nc2ccccc2OC)C1c1ccc(N(C)C)cc1
inactive: [1] 50.2% | [2] 41.4% | [3] 61.4% | [4] 24.9% | [5] 46.2% | [6] 45%

N=C1N=C(N)c2cc3c(cc21)SCCSCCCSCCS3
inactive: [1] 6.05% | [2] 1.95% | [3] 2.6% | [4] 9.15% | [5] 4.2% | [6] 30.4%

Oc1nc(-c2ccccc2)sc1-c1ccccc1
inactive: [1] -6.05% | [2] 16.9% | [3] -0.5% | [4] -24% | [5] -10.7% | [6] -9.15%

Cc1ccc(S(=O)(=O)Oc2c(Br)cc(-c3ccccc3)cc2Br)cc1
inactive: [1] 27.9% | [2] 3.4% | [3] 13.5% | [4] 6.65% | [5] -12.4% | [6] 18.6%

CCOC(=O)c1cc2c(nc1NCc1ccccc1)C(=O)CCCC2
inactive: [1] 7.95% | [2] 22% | [3] 30.8% | [4] 10.3% | [5] 26.4% | [6] 17.6%

CC(=O)c1cc([N+](=O)[O-])c[nH]1
inactive: [1] 9.05% | [2] 1.45% | [3] 1.1% | [4] -19.1% | [5] 9.25% | [6] 0.5%

CC(=O)OC1c2ccccc2Cc2ccccc21
inactive: [1] 21.5% | [2] 26.3% | [3] 4.1% | [4] 16.6% | [5] 19.1% | [6] 13.1%

Cc1cc(=O)[nH]c(=O)[nH]1
inactive: [1] 5.85% | [2] -7.55% | [3] -16.6% | [4] -4.15% | [5] -17.7% | [6] -5.4%

Cc1ccc2c(c1)CN(C)CO2
inactive: [1] -15% | [2] 6.45% | [3] 5.6% | [4] -51.4% | [5] -18.1% | [6] -24.1%

CC(=O)CC1CCCC1
inactive: [1] 19.4% | [2] 0.6% | [3] 19.9% | [4] 15.9% | [5] 5.3% | [6] 17.9%

CC(C)OC(=S)Nc1ccc(Cl)c(COC(C)(C)C)c1
inactive: [1] -5.8% | [2] -16.2% | [3] -4.65% | [4] 7.6% | [5] -10.1% | [6] -7.4%

N=C1N=Nc2nc(C(C(=O)c3ccc(O)cc3O)c3nc4n(c3O)C(=N)N=N4)c(O)n21 (stereo unspecified)
inactive: [1] 2.35% | [2] -4.3% | [3] 7.15% | [4] -24% | [5] -15.3% | [6] -2.4%

Clc1ccc(N=Nc2ccccc2)cc1
inactive: [1] -2.45% | [2] 12.3% | [3] 4.4% | [4] -14.7% | [5] 1.7% | [6] 5.25%

Cc1ccccc1OS(=O)(=O)c1ccc(Br)cc1
inactive: [1] -4.2% | [2] 13.8% | [3] -4.15% | [4] -107% | [5] 24.8% | [6] -15.8%

Cc1ccccc1N(CC1CO1)CC1CO1 (stereo unspecified)
inactive: [1] 10.2% | [2] -18.1% | [3] -20.8% | [4] -19% | [5] -0.8% | [6] -3.25%
